Data as given in PubChem BioAssay.
The source made the active and inactive calls. Unless noted, how the calls were made is not given here.

Assays:
[1] = A549 cell viability effects, profiling panel, calcein-AM fluorescence, 48 h, basal (AID 1162); settings: higher = more signal; further: test concentration not given here
[2] = adipocyte viability effects, profiling panel, cell-based, 3T3-L1 adipocytes, calcein-AM fluorescence, 48 h, basal (AID 1163); settings: 3T3-L1 adipocytes viability, higher = more signal; further: test concentration not given here
[3] = HepG2 cell viability effects, profiling panel, calcein-AM fluorescence, 48 h, basal (AID 1164); settings: higher = more signal; further: test concentration not given here
[4] = MM1S cell viability effects, profiling panel, calcein-AM fluorescence, 48 h, basal (AID 1165); settings: higher = more signal;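 further: viability of MM1S multiple myeloma cells under basal unstimulated conditions; test concentration not given here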
[5] = basal RPMI8226 viability, no added stimulus, profiling panel, cell-based, calcein-AM fluorescence, 48 h, PK04 Diversity Set (AID 1166); settings: RPMI8226 myeloma viability, higher = more signal;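 further: cells grown under basal conditions without added stimulus; test concentration not given here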
[6] = basal HepG2 mitochondrial membrane potential changes, profiling panel, cell-based, JC-1 fluorescence, 24 h, 100 nL compound (AID 1167); settings: higher = more signal; further: test concentration not given here
[7] = basal 3T3-L1 adipocyte mitochondrial potential changes, profiling panel, cell-based, JC-1 fluorescence, 3T3-L1 adipocytes, 24 h, 100 nL compound (AID 1168); settings: JC-1 mitochondrial fluorescence, higher = more signal, called active from +8 up or from −8 down; further: test concentration not given here
[8] = basal RPMI8226 mitochondrial membrane potential changes, profiling panel, cell-based, JC-1 fluorescence, 24 h, 100 nL compound (AID 1169); settings: RPMI8226 myeloma, JC-1 mitochondrial potential fluorescence, higher = more signal; further: test concentration not given here
[9] = basal MM1S mitochondrial membrane potential changes, profiling panel, cell-based, JC-1 fluorescence, 24 h, 100 nL compound (AID 1170); settings: higher = more signal; further: test concentration not given here
[10] = A549 lung cancer cell viability effects, profiling panel, resazurin fluorescence, 24 h, PK04 Diversity Set (AID 1171); settings: higher = more signal, called active from +8 up or from −8 down; further: test concentration not given here
[11] = HepG2 liver cancer cell viability effects, profiling panel, resazurin fluorescence, 24 h, PK04 Diversity Set (AID 1172); settings: higher = more signal; further: test concentration not given here
[12] = basal S. cerevisiae growth modulation, no modifier, primary screen, OD600, strain BY4716, 24 h, basal condition (AID 1173); settings: OD600, 24 h, higher = more signal, called active from +8 up or from −8 down
[13] = MM1S myeloma cell viability, profiling panel, resazurin fluorescence, basal, 24 h, PK04 Diversity Set (AID 1174); settings: higher = more signal, called active from +8 up or from −8 down;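 further: MM1S multiple myeloma cell line; test concentration not given here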
[14] = biological target: Dihydroorotate dehydrogenase (quinone), mitochondrial (Plasmodium falciparum (isolate 3D7)) (UniProt Q08210); assay: PfDHODH enzyme inhibitors, primary screen, biochemical, C-terminal His tag, absorbance 600 nm (AID 1175); settings: DCIP absorbance 600 nm, higher = more signal, called active from +8 up or from −8 down;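 further: recombinant parasite enzyme with a five histidine tag at its C terminus; test concentration not given here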
[15] = P. aeruginosa biofilm formation inhibitors, primary screen, strain PAO1, LB-PBS medium, absorbance 600 nm (AID 1176); further: test concentration not given here; settings: P. aeruginosa PAO1 growth/biofilm, A600, 12 h; higher = more signal
[16] = S. cerevisiae RM11-1a growth modifiers, primary screen, strain RM11-1a, OD600, basal, 24 h (AID 1177); settings: OD600, 24 h, higher = more signal, called active from +8 up or from −8 down;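 further: cultures grown under basal conditions with no added stressor; test concentration not given here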
[17] = E. coli acrAB mutant growth effects, primary screen, E. coli filamentation inducers, strain DRC39, OD650, 24 h (AID 1178); settings: higher = more signal, called active from +8 up or from −8 down;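 further: growth measured as culture turbidity by optical density at 650 nm; test concentration not given here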
[18] = E. coli acrAB mutant growth effects, primary screen, E. coli filamentation inducers, strain DRC39, OD650, 48 h (AID 1179);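 further: screen aims at cell division blockers that make cells filament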; settings: E. coli DRC39 delta-acrAB growth, higher = more signal, called active from +8 up or from −8 down
[19] = RPMI8226 myeloma cell viability, profiling panel, resazurin fluorescence, basal, 24 h, PK04 Diversity Set (AID 1180); settings: higher = more signal;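 further: RPMI8826 multiple myeloma cell line at 5000 cells per well; test concentration not given here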
[20] = biological target: E3 ubiquitin-protein ligase XIAP (Homo sapiens) (UniProt P98170); assay: XIAP binders, primary screen, biophysical, small-molecule microarray, fluorescence 635 nm (AID 1181); settings: small-molecule microarray binding, higher = more signal;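 further: score merges 667 nm emission and signal to noise over triplicate slides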
Sequence of E3 ubiquitin-protein ligase XIAP (Homo sapiens) (P98170 whole entry, looked up): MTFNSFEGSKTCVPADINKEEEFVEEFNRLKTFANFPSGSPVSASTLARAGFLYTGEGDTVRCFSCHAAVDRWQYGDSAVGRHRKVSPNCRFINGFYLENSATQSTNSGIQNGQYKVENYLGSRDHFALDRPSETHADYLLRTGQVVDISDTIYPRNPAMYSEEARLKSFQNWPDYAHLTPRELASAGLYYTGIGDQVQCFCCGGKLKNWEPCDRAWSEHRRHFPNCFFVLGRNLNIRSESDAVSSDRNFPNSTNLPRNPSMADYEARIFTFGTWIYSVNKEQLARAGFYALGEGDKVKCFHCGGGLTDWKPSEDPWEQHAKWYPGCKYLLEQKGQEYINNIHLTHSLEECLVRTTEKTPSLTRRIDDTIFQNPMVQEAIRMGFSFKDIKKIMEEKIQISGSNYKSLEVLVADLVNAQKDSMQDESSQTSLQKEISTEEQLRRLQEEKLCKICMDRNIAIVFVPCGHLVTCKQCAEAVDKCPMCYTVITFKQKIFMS

Sequence of Dihydroorotate dehydrogenase (quinone), mitochondrial (Plasmodium falciparum (isolate 3D7)) (Q08210 whole entry, looked up): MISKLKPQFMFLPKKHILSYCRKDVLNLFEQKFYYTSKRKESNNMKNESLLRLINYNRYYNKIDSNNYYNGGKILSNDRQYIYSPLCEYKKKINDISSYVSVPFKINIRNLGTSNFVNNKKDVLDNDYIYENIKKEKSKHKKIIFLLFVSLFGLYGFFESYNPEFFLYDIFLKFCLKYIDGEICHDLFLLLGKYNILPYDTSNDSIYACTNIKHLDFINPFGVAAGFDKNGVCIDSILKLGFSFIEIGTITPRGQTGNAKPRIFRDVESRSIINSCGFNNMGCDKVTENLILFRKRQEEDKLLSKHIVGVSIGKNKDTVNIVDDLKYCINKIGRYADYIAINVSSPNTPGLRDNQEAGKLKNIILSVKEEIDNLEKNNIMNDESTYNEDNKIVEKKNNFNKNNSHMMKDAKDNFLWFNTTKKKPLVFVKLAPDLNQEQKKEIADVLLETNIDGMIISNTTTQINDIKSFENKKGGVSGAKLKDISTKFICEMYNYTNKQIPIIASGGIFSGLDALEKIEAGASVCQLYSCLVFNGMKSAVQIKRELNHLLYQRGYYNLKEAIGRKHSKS

Compound | z-score [1] | z-score [2] | z-score [3] | z-score [4] | z-score [5] | z-score [6] | z-score [7] | z-score [8] | z-score [9] | z-score [10] | z-score [11] | z-score [12] | z-score [13] | composite z-score [14] | z-score [15] | z-score [16] | z-score [17] | z-score [18] | z-score [19] | composite z-score [20]
C[C@@]12COC[C@]13C=C(Br)[C@H](C2)[C@@]1(CO1)C3=O | 0.109 | -0.245 | -0.318 | -1.75 | -0.31 | -1.47 | -0.24 (inactive) | 0.253 | -1.12 | -0.557 (inactive) | 0.138 | -1.38 (inactive) | -0.0295 (inactive) | -0.658 (inactive) | -0.259 (inactive) | -0.187 (inactive) | -0.651 (inactive) | -0.534 (inactive) | 0.219 | -0.154
O=C(N1CCOCC1)[C@@]1(CCS(=O)(=O)c2ccccc2)N=C(c2ccc(OCCCO)cc2)O[C@H]1c1ccccc1 | 0.723 | -0.614 | 0.491 | 0.201 | 0.614 | 0.271 | -0.277 (inactive) | -0.489 | -0.617 | -0.223 (inactive) | -0.285 | 1.24 (inactive) | -0.986 (inactive) | 0.225 (inactive) | 1.02 (inactive) | 0.0235 (inactive) | 0.0835 (inactive) | 0.0231 (inactive) | -1.09 | 0.3
NCCCCCNC(=O)[C@@H]1C[C@@H]2C(=O)N3CCC[C@H]3C(=O)N2[C@@H]1c1ccc(O)cc1 | 0.389 | 0.485 | 0.2 | -0.42 | 0.209 | -0.0437 | -0.645 (inactive) | -0.175 | 0.73 | -0.234 (inactive) | -0.448 | 0.2 (inactive) | 0.422 (inactive) | 0.509 (inactive) | -0.102 (inactive) | 0.801 (inactive) | -0.281 (inactive) | -0.107 (inactive) | 0.272 | -0.0663
CCN(CC)c1ccc(N2CC=CC34O[C@@H]5/C=C\CCC(C)OC(=O)C5[C@H]3C(=O)N(C(C)CO)[C@@H]4C2=O)cc1 (stereo not given in full) | -0.0588 | -1.03 | 1.48 | 0.86 | 0.388 | 1.16 | 0.0645 (inactive) | -0.616 | -0.585 | -0.0052 (inactive) | 0.958 | -0.893 (inactive) | 0.259 (inactive) | 0.881 (inactive) | -1.28 (inactive) | 0.507 (inactive) | 0.966 (inactive) | 1.39 (inactive) | 0.0809 | 0.0727
COc1cc(C(O)C2C=CC3C(=O)N(Cc4ccccc4)C(=O)C3N2n2cnnc2)cc(OC)c1OC (stereo not given) | 1.39 | -0.356 | 1.67 | 0.599 | 1.46 | 0.576 | 0.328 (inactive) | 0.251 | 0.588 | -0.538 (inactive) | 0.462 | -0.786 (inactive) | 0.129 (inactive) | -1.12 (inactive) | 1.6 (inactive) | -1.27 (inactive) | 0.904 (inactive) | 0.759 (inactive) | 0.0011 | 0.0546
CC(C)C[C@@H]1NC(=O)CNC(=O)[C@@]23C(=O)N[C@@H](Cc4ccccc4)C2[C@H](C)[C@@]2(C)O[C@H]2C3/C=C/C/C=C\CNC1=O (stereo not given in full) | -0.692 | 0.404 | -0.262 | 0.0565 | -0.939 | -0.513 | 0.00154 (inactive) | -0.385 | -0.181 | 0.547 (inactive) | 0.544 | 0.205 (inactive) | 0.339 (inactive) | 0.084 (inactive) | 1.31 (inactive) | 0.0082 (inactive) | 0.387 (inactive) | 0.394 (inactive) | 0.663 | -0.164
COCCOC(=O)N1C(=O)[C@@]2(c3cc(C#CCCO)ccc31)[C@H](C(=O)N1CCCCCCC1)[C@H]1C(=O)O[C@H](c3ccccc3)[C@H](c3ccccc3)N1[C@@H]2c1ccccc1OCCO | 0.862 | 1.45 | 0.566 | -2.12 | -1.62 | -0.292 | -0.0643 (inactive) | -0.815 | -0.513 | 1 (inactive) | -0.0873 | 0.348 (inactive) | 0.413 (inactive) | -0.0989 (inactive) | 0.898 (inactive) | 0.881 (inactive) | -0.759 (inactive) | -0.359 (inactive) | 0.3 | 0.113
C=CCNC(=O)[C@H]1[C@@H]2C(=O)O[C@@H](c3ccccc3)[C@@H](c3ccccc3)N2[C@@H](c2ccc(OCCO)cc2)[C@]12C(=O)N(C(=O)OCCOC)c1ccc(C#Cc3ccc(OC)cc3)cc12 | -0.394 | 1.44 | -0.652 | -0.303 | -1.2 | -1.22 | 3.09 (inactive) | -0.904 | -0.529 | 0.0724 (inactive) | -1.14 | 0.583 (inactive) | 0.476 (inactive) | -2.05 (inactive) | 2.11 (inactive) | 2.22 (inactive) | 1.07 (inactive) | 0.941 (inactive) | 0.637 | -0.0344
